BAZ2B inh = qHTS Assay for Inhibitors of BAZ2B; Bromodomain adjacent to zinc finger domain protein 2B (Homo sapiens), Q9UIF8; AlphaScreen BAZ2B-H3K14Ac peptide displacement; Potency, µM (doses to about 114 µM), for inactives: at the top dose activity change, negative = inhibition, actives largely listed as inhibitors; hit rate 4.4% among 360,000; AID 504333, 2011; further: on the % scale 0 is the no-effect control and ±100 the full control effect; nearly all actives have a fitted effect of over 60% in size
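AlphaScreen displacement of biotin-H3(5-23)K14Ac peptide (50 nM final) from BAZ2B (50 nM final) in PBS pH 7.4, 0.01% Tween-20; complex preformed 30 min RT, then compounds (top 110 uM) 30 min RT, beads 20 min dark.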
HP1b chromo inh = HTS for Inhibitors of HP1-beta Chromodomain Interactions with Methylated Histone Tails; hit rate 0.56% among 390,000; AID 540317, 2011; Potency, µM (doses to about 114 µM), for inactives: at the highest dose activity change, negative = inhibition, hits mostly inhibitors; Chromobox protein homolog 1 (Homo sapiens), P83916; AlphaScreen HP1-beta / biotin-H3K9me3 peptide binding; further: nearly all actives have a fitted effect of over 70% in size
Target sequence (P83916 whole entry, looked up): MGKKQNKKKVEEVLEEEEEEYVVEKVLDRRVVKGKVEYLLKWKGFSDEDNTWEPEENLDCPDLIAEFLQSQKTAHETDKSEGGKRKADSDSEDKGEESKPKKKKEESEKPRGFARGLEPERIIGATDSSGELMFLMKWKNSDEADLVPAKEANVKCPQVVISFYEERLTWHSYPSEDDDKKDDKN
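AlphaScreen: HP1-beta (50 nM) preformed 30 min with biotin-H3(1-18)K9me3 peptide (50 nM) in PBS pH 7.4, 0.01% Tween-20. Compound added for 30 min at RT, then streptavidin donor/nickel chelate acceptor beads (10 ug/mL) for 30 min.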
G9a block = qHTS Assay for Inhibitors of Histone Lysine Methyltransferase G9a; Potency, µM (titrated, usually from 102 µM), inactives show at the highest dose activity, negative = inhibition, actives largely listed as inhibitors; G9a H3K9 monomethylation, AlphaScreen, 2 h; hit rate 8.8% among 350,000; further: on the % scale 0 is the no-effect control and ±100 the full control effect; nearly all actives have a fitted effect of over 75% in size
Target sequence (Q96KQ7 913-1193 limits assumed): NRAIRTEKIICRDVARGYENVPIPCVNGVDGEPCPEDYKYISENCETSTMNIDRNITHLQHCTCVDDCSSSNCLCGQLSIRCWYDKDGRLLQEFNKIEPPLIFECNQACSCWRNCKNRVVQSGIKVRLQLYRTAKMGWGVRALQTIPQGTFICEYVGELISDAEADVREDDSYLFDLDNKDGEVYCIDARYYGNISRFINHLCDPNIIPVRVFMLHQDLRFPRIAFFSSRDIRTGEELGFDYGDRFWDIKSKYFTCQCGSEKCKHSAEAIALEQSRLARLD
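Quantitative HTS format: methyltransferase activity on a biotin-tagged H3K9 peptide is measured by AlphaScreen, using a rabbit anti-monomethyl-H3K9 antibody with streptavidin donor and anti-IgG acceptor beads. Final levels are 20 nM enzyme, 500 nM peptide, 20 uM SAM; 2 h RT.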
JMJD2A Tudor = qHTS Assay for Inhibitors of JMJD2A-Tudor Domain | AID 504339, 2011 | AlphaScreen JMJD2A-Tudor / H3K4me3 peptide binding | Potency, µM (titrated, usually from 114 µM), for the others: top-dose activity change, negative = inhibition, most hits filed as inhibitors | Lysine-specific demethylase 4A (Homo sapiens), O75164 | hit rate 4.4% among 390,000; further: on the % scale 0 is the no-effect control and ±100 the full control effect; nearly all actives have a fitted effect of over 50% in size
Sfp inh = qHTS Assay for Inhibitors of Bacillus subtilis Sfp phosphopantetheinyl transferase (PPTase). 4'-phosphopantetheinyl transferase ffp (Bacillus subtilis), Q9F4F7. Biochemical Sfp PPTase activity, qHTS. Potency, µM, for the others: largest response in the series, negative = inhibition, hits mostly inhibitors. hit rate 3.5% among 310,000. AID 1490, 2009;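 further: the enzyme is Sfp with the accession as filed and its product quenches rhodamine fluorescence; 0% = enzyme reaction without inhibitor and -100% = no enzyme wells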
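Step 1, compound plus 15 nM Sfp-PPTase, 15 min, room temperature. Step 2, add rhodamine-CoA (5 uM) and BHQ-2-YbbR (12.5 uM). Step 3, read 525/598 nm fluorescence at 0 and 30 min.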
Active calls of the source: *; ? = inconclusive; / = no result given; ! = not confirmed by another sample; [ ] = another dose, or the depositor's remark. Only some compounds are listed: those with a hit (about 12% of all), similar ones and a draw of the others. The call rests on the fitted dose curve; in most records, active means well fitted curve in the direction sought with a large enough effect; inconclusive means small, poorly fitted or top-dose-only effect, or another doubt; inactive means no such curve, though single readings can be large; an effect the other way counts as inactive or inconclusive. Potency means the concentration at half of the fitted maximal effect.

SMILES	BAZ2B inh	HP1b chromo inh	G9a block	JMJD2A Tudor	Sfp inh
Cc1cc(C)c(S(=O)(=O)NCC23C=CC(O2)C2C(=O)N(c4ccccc4)C(=O)C23)c(C)c1 (stereo unspecified)	?	?	-14.8%[0.501 µM]	50.1µM*	28.2µM*
COc1cccc(NC(=O)C2Cc3ccccc3CN2C(=O)c2ccco2)c1 (stereo unspecified)	-13.5%	-14.0%	35.5µM*	-27.4%	-15.4%
O=c1cc(C(F)(F)F)oc2c1ccc1ccccc12	-1.4%	72.4%	16.0%[59 µM]	-13.7%[57.1 µM]	9.1%
Cc1cccc(C(=O)NCC(=O)OCc2cc(=O)n3nc(CC(C)C)sc3n2)c1	-6.5%	11.1%	10.2%[59 µM]	-2.3%	/
CC(=Nc1ccccc1)C1=C(O)CC(C)(C)CC1=O	-5.6%	23.6%	0.4%	-7.9%	6.6%
Cc1ccc(-c2nn(CCC#N)cc2C=C(C#N)C#N)cc1	-2.9%	37.5%	8.8%[59 µM]	-4.7%	-14.5%
CCCC(=O)NC(c1ccccc1Cl)c1ccc2cccnc2c1O (stereo unspecified)	-34.3%	40.5%	41.0%	-27.4%	11.9%
CCOc1ccc(C(=O)N(Cc2nc(-c3cccc(C)c3)no2)C(C)C)cc1	75.2%	89.6%	54.7%[59 µM]	3.0%	/
Cc1c(P(=S)(c2ccccc2)c2ccccc2)[n+]2ccccc2n1CC(=O)c1ccccc1	/	/	/	-25.9%	/
CC(Sc1nnc(-c2cc3ccccc3o2)n1-c1ccccc1)C(=O)O (stereo unspecified)	5.9%	29.8%	8.91µM*	-17.8%	4.1%
COCCN(CCOC)S(=O)(=O)c1ccc(C(=O)Nc2nnc(C)o2)cc1	14.1µM*	3.8%	7.08µM*	28.2µM*	89.1µM*
COc1ccc(NC(=O)O/N=C2/CCCc3ccc(OC)cc32)cc1	-1.5%	-13.4%	18.0%	14.1µM*	7.4%
COc1cc2c(cc1OC)-c1cc(Nc3ccc(N(C)C)cc3)nc(=O)n1CC2	?	-35.7%	14.1µM*	?	2.4%
CCN1C(=O)CC(c2ccco2)Sc2ccccc21 (stereo unspecified)	?	-4.8%	50.1µM*	-26.6%	39.8µM*
O=C(Nc1cccc(-c2nc3cccnc3s2)c1)C1c2ccccc2Oc2ccccc21	79.4µM*	25.5%	?	?	5.8%
COc1ccc(-c2cc(C(F)F)n3ncc(C(=O)Nc4cc(C)on4)c3n2)cc1	79.4µM*	9.7%	/	-6.9%	79.4µM*
Cc1cc(-c2nnc(SCC(=O)Nc3cccc(Cl)c3)n2N)n[nH]1	56.2µM*	44.5%	2.7%	-2.3%	3.5%
COc1ccc(-n2c(CCc3ccccc3)nnc2SCC(=O)c2ccccc2)cc1	-36.8%	0.0%	8.91µM*	-35.2%	?
O=C(Nc1cnn(Cc2ccc(F)cc2)c1)c1cnn2c(C(F)F)cc(-c3ccccc3)nc12	-16.5%	25.3%	/	-4.2%	14.1µM*
CCCSC1=C(C#N)C(c2ccccc2C)CC(=O)N1 (stereo unspecified)	7.4%	33.1%	25.1µM*	-8.2%	?
Cc1cc(=S)[nH]c2ccccc12	-25.5%	17.1%	2.82µM*	-29.7%	?
COc1ccc(C2=CC(c3ccc(C)cc3)n3nnnc3N2)cc1 (stereo unspecified)	-7.7%	109.1%	?	-0.7%	?
CCCCCCCCCCCCC(C(=O)O)C(C)C(=O)O (stereo unspecified)	/	/	6.7%[2.33 µM]	/	-11.1%
COC(=O)c1cc(=O)n(CCc2ccccc2F)c(=Nc2ccc(F)c(Cl)c2)s1	?	3.0%	39.8µM*	?	2.9%
COc1ccc(-c2nc3cnc(N(C)C)nc3n(Cc3ccc(F)cc3)c2=O)cc1	/	/	11.1%[0.501 µM]	/	-0.2%
COc1ccc(-c2ccc([C@H]3[C@@H]4C=CCC[C@@]4(C)C(=O)N3Cc3ccccc3)c(F)c2)cc1OC	-9.9%	24.9%	48.4%[12.7 µM]	?	20µM*
Cc1cc(C)cc(NC(=O)C2CCN(S(=O)(=O)c3ccc4[nH]c(=O)ccc4c3)CC2)c1	2.8%	12.2%	/	-20.4%	5.2%
NC(=O)CC(NC(=O)c1cccc(Br)c1)c1ccc(N2CCC(N3CCCCC3)CC2)c([N+](=O)[O-])c1 (stereo unspecified)	-37.2%	34.3%	44.7µM*	-3.4%	9.7%
O=C1N=c2ccc(Br)cc2=C1c1sc(=S)n(NS(=O)(=O)c2ccccc2)c1O	20µM*	?	15.8µM*	50.1µM*	?
CCC1NC(C(=O)O)Cc2c1[nH]c1ccccc21 (stereo unspecified)	-11.9%	-13.9%	-4.0%[12.7 µM]	-13.6%	/
